Data published in PubChem BioAssay.
Calls of active or inactive are those of the source.

Legend:
[1] = biological target: Albumin (Bos taurus) (UniProt P02769); test: bovine serum albumin binders on microarray, profiling panel, artefact control for SMM control protein annotation, biochemical, small-molecule microarray, Alexa647 label, 635/667 nm fluorescence (AID 1118); settings: BSA-A647 binding, fluorescence 635 nm, higher = more signal;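 also: score merges 667 nm emission intensity and signal-to-noise per printed compound spot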
Sequence of Albumin (Bos taurus) (P02769 whole entry, looked up): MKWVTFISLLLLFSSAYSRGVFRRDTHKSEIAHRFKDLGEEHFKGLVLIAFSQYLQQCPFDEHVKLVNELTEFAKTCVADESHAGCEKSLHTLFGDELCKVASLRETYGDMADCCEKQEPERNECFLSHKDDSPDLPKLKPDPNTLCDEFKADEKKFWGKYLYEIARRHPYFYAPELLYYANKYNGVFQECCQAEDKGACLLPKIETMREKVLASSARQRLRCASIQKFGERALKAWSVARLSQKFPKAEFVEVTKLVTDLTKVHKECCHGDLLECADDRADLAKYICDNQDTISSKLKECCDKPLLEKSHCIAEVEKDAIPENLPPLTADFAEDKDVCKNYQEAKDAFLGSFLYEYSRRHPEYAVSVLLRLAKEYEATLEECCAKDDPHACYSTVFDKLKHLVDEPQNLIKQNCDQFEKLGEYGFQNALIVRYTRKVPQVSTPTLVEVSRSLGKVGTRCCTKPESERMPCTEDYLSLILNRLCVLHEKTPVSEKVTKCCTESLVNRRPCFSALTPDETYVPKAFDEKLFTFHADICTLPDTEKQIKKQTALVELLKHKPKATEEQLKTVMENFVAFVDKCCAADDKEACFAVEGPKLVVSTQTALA

[2] = small-molecule microarray binders of probe aXIP, primary screen, biochemical, NeuroSMM set, 635/667 nm fluorescence (AID 1119); settings: higher = more signal, called active from +8 up or from −8 down;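 also: probe is the protein aXip251-270 applied at 1 µg/mL to compound-printed slides; binding of probe to printed compounds measured as 667 nm fluorescence plus signal to noise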
[3] = small-molecule binders of probe aNOTCH3, primary screen, biochemical, small-molecule microarray, 635/667 nm fluorescence (AID 1120); settings: higher = more signal;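 also: probe is a biotin-tagged antibody raised against NOTCH3 rather than NOTCH3 protein; score merges spot fluorescence near 667 nm with spot signal to noise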
[4] = small-molecule binders of probe aNOTCH2, primary screen, biochemical, small-molecule microarray, 635/667 nm fluorescence (AID 1121); settings: higher = more signal;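 also: score merges feature fluorescence read at 667 nm with its signal to noise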
[5] = biological target: Carbonic anhydrase 2 (Homo sapiens) (UniProt P00918); test: CAII small-molecule binders, profiling panel, biochemical, small-molecule microarray, Alexa647-labelled CAII (AID 1122); settings: CAII-A647 binding fluorescence, higher = more signal
[6] = COS7 lysate on small-molecule microarray, probe aHis, 635 nm (AID 1123); settings: COS7 cell lysate, fluorescence, higher = more signal;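 also: z-score combines 667nm fluorescence intensity with signal-to-noise per printed compound spot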
[7] = compound binding in COS7 lysate, probe aLAP1, primary screen, cell lysate, small-molecule microarray (AID 1124); settings: probe aLAP1, fluorescence, higher = more signal;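 also: lysate comes from COS7 cells expressing LAP1 and is applied at 0.3 µg/mL; score merges spot fluorescence near 667 nm with signal-to-noise over triplicate slides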
[8] = tested on: Sam68 (KHDRBS1); test: Sam68 small-molecule binders, primary screen, biochemical, small-molecule microarray, 635 nm fluorescence (AID 1125); settings: small-molecule microarray binding, higher = more signal;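 also: score merges 667 nm channel intensity with signal to noise over triplicate slides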
[9] = tested on: Chordin-like protein 2 (CHRDL2); test: CHRDL2 small-molecule binders, primary screen, biochemical, small-molecule microarray, 635 nm fluorescence (AID 1126); settings: small-molecule microarray binding, fluorescence 635 nm; higher = more signal;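 also: printed compound slides probed with Chrdl2 protein at 4 µg/mL for 1 h at 4 C; score merges 667 nm emission intensity with signal to noise over three replicate slides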
[10] = biological target: Concanavalin-A (Canavalia ensiformis) (UniProt P02866); test: ConA small-molecule binders, primary screen, artefact control for SMM control protein annotation, biochemical, small-molecule microarray, Alexa647 label, 635 nm (AID 1127); settings: ConA-A647 binding fluorescence, higher = more signal;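 also: z combines 667 nm emission intensity with signal-to-noise across three replicate slides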
Sequence of Concanavalin-A (Canavalia ensiformis) (P02866 whole entry, looked up): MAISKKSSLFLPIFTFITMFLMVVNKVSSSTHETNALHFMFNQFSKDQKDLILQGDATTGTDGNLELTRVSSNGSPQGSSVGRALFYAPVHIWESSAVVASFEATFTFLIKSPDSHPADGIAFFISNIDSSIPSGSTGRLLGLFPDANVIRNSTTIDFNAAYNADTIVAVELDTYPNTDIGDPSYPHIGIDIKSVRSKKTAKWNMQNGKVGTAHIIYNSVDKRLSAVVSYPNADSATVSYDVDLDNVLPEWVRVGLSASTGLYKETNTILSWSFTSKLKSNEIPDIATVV

[11] = anti-His antibody binders, primary screen, artefact control for SMM control protein annotation, biochemical, small-molecule microarray, 635 nm fluorescence (AID 1128); settings: anti-His Alexa647 antibody binding, higher = more signal;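 also: score merges feature fluorescence with signal-to-noise for each printed compound spot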
[12] = tested on: Human papillomavirus type 1a E7 protein (residues 1-88); test: HPV1a E7 small-molecule binders, primary screen, biochemical, small-molecule microarray, residues 1-88, 635 nm (AID 1129); settings: small-molecule microarray binding, fluorescence 635 nm; higher = more signal
[13] = biological target: Focal adhesion kinase 1 (Homo sapiens) (UniProt Q05397); test: small-molecule microarray binders of FAK, primary screen, biochemical, 635/667 nm fluorescence, BSA, DTT (AID 1130); settings: PTK2 binding, 635 nm fluorescence, higher = more signal;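 also: composite of spot emission at 667 nm and signal to noise over triplicate slides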
Sequence of Focal adhesion kinase 1 (Homo sapiens) (Q05397 whole entry, looked up): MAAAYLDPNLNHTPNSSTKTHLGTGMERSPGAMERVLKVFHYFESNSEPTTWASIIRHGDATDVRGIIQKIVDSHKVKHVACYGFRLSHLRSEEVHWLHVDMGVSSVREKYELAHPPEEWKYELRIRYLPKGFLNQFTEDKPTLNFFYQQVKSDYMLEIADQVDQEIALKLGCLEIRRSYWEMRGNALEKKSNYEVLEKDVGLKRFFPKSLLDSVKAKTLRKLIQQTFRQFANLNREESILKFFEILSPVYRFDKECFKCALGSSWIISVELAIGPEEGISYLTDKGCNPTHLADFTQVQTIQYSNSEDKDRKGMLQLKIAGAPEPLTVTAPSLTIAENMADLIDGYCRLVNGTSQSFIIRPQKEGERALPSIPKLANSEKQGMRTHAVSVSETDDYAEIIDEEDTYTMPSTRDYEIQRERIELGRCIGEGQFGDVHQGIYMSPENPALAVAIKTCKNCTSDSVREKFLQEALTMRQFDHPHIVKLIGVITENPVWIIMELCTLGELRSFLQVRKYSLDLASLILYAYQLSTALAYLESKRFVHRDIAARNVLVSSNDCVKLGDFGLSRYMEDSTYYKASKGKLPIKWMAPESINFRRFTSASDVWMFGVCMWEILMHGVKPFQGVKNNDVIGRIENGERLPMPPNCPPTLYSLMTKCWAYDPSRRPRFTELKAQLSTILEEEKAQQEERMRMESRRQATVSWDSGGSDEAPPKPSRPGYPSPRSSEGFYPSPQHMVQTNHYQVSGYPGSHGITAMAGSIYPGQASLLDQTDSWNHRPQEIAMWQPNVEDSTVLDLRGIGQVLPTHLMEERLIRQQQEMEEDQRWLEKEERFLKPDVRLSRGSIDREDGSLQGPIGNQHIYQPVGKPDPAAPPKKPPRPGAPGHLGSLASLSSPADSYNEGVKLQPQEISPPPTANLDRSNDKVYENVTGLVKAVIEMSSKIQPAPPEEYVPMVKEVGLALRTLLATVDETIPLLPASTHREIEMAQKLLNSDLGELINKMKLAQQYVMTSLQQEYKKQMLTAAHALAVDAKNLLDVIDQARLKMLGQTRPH

[14] = tested on: Fibrinogen (Alexa647-labelled); test: fibrinogen binders on compound microarrays, profiling panel, artefact control for SMM control-protein annotation, biochemical, small-molecule microarray, 635/667 nm fluorescence (AID 1131); settings: fibrinogen-A647 binding fluorescence, higher = more signal;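 also: z-score merges 667 nm fluorescence with per-spot signal-to-noise over triplicate slides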
[15] = biological target: Follistatin (Homo sapiens) (UniProt P19883); test: follistatin binders on small-molecule microarrays, primary screen, biochemical, small-molecule microarray, 635/667 nm fluorescence (AID 1132); settings: FST binding, 635 nm fluorescence, higher = more signal
Sequence of Follistatin (Homo sapiens) (P19883 whole entry, looked up): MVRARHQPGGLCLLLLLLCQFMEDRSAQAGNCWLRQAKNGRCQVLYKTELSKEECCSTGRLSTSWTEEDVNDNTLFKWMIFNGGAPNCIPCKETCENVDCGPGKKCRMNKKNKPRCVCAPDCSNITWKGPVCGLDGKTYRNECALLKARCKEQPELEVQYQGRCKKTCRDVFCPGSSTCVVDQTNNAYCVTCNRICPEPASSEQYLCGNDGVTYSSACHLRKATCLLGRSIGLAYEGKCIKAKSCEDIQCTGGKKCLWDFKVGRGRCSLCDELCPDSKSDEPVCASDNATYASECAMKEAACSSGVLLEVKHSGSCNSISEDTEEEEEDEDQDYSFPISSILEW

[16] = biological target: Fibroblast growth factor 2 (Homo sapiens) (UniProt P09038); test: FGF2 binders on small-molecule microarrays, primary screen, biochemical, small-molecule microarray, 635/667 nm fluorescence (AID 1133); settings: small-molecule microarray binding, FGF2, fluorescence 635/667; higher = more signal
Sequence of Fibroblast growth factor 2 (Homo sapiens) (P09038 whole entry, looked up): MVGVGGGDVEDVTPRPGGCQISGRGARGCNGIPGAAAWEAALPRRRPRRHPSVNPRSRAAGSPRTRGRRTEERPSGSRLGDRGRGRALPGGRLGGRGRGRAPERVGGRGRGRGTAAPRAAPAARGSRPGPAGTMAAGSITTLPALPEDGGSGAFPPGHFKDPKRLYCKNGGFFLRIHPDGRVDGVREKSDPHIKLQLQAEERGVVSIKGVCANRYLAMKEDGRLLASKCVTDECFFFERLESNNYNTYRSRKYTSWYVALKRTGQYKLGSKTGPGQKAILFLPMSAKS

[17] = mitochondrial membrane potential change in A549 cells, profiling panel, cell-based, JC-1 fluorescence, basal, 24 h, 100 nL (AID 1138); settings: higher = more signal;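 also: A549 lung adenocarcinoma cells under basal conditions with no added stimulus; test concentration not given here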
[18] = tested on: Lefty1; test: Lefty1 binders on small-molecule microarrays, primary screen, biochemical, small-molecule microarray, 635/667 nm fluorescence (AID 1139); settings: small-molecule microarray binding, fluorescence 635/667; higher = more signal
[19] = tested on: wheat germ agglutinin (Triticum aestivum), Alexa647-labelled; test: wheat germ agglutinin binders on compound microarrays, profiling panel, artefact control for SMM control-protein annotation, biochemical, small-molecule microarray, 635/667 nm fluorescence (AID 1140); settings: WGA-A647 binding, 635 nm fluorescence, higher = more signal;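 also: score merges 667 nm feature emission with signal to noise over triplicate slides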
[20] = biological target: Luciferin 4-monooxygenase (Photinus pyralis) (UniProt P08659); test: firefly luciferase enzyme inhibitors, primary screen, biochemical, luminescence, purified enzyme, 2006 set (AID 1141); settings: SteadyGlo luminescence, 30 min, higher = more signal, called active from +8 up or from −8 down;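 also: cell-free assay with purified firefly luciferase at 100 ng per well in PBS; test concentration not given here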
Sequence of Luciferin 4-monooxygenase (Photinus pyralis) (P08659 whole entry, looked up): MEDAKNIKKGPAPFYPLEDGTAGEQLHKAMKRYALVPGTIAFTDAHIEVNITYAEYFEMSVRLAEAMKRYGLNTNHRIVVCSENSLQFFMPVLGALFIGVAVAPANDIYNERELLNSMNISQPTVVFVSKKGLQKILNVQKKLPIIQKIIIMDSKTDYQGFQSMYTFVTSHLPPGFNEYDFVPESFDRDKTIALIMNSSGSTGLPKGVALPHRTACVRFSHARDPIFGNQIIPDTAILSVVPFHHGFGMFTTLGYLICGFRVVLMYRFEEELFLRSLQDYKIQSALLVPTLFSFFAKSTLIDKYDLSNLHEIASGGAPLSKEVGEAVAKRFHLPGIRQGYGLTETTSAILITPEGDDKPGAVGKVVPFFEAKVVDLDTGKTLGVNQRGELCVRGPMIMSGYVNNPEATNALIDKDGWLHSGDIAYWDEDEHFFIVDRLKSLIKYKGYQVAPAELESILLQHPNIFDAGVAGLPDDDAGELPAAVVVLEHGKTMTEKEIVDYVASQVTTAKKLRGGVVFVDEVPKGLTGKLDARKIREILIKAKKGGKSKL

Structure (SMILES)	composite z-score [1]	composite Z-score [2]	composite z-score [3]	composite z-score [4]	composite z-score [5]	composite z-score [6]	composite z-score [7]	composite z-score [8]	composite z-score [9]	composite z-score [10]	composite z-score [11]	composite z-score [12]	composite z-score [13]	composite z-score [14]	composite z-score [15]	composite z-score [16]	z-score [17]	composite z-score [18]	composite z-score [19]	z-score [20]
O=C1C2C=CC(C(O)c3cccs3)N(Nc3ccccc3F)C2C(=O)N1c1ccccc1 (stereo not given)	0.512	-0.413 (inactive)	-0.0728	-0.181	0.419	1.55	0.118	0.794	-0.399	0.653	1.29	1.09	0.961	0.916	0.414	-0.282	-0.265	-0.0918	0.127	1.71 (inactive)
COCCCNC(=O)[C@@]1(CCC(=O)OC(C)(C)C)N=C(c2ccc(OCCCO)cc2)O[C@H]1c1ccccc1CN=[N+]=[N-]	0.642	-0.371 (inactive)	0.433	0.0716	0.577	3.34	1.53	1.26	-0.105	0.8	3.15	1.04	1.02	1.01	1.39	1.28	-0.49	-0.34	1.2	-1.05 (inactive)
O=C(CCN1CCOCC1)c1cccc(O)c1	0.379	0.989 (inactive)	0.324	0.0292	0.634	0.973	0.629	0.922	1.48	0.767	1.52	0.854	0.531	0.884	1.35	1.55	0.574	1.41	1.07	0.618 (inactive)
O=C1C2C=CC(C(O)c3ccc(F)cc3)N(Nc3ccccc3)C2C(=O)N1c1ccccc1 (stereo not given)	0.843	0.121 (inactive)	0.189	0.0449	0.734	2.88	-0.364	0.654	-0.527	-0.398	1.33	1.22	0.734	0.266	-0.143	-0.762	-0.101	-0.233	0.684	0.165 (inactive)
[N-]=[N+]=NCc1ccccc1[C@@H]1OC(c2ccc(OCCCO)cc2)=N[C@]1(Cc1ccccc1N=[N+]=[N-])C(=O)NCc1ccccc1	0.753	-0.0079 (inactive)	0.111	0.0427	0.42	1.25	0.272	1.26	0.16	0.815	0.512	1.17	0.562	0.198	1.28	0.578	0.249	0.621	0.421	-5.2 (inactive)
O=C1N(CCS(=O)(=O)c2ccccc2)c2ccccc2C[C@@]12COC(c1ccc(OCCCO)cc1)=N2	-0.746	-0.279 (inactive)	0.364	0.314	0.636	2.4	0.266	1.3	0.866	1.15	2.83	1.25	1.16	0.962	1.28	0.87	-0.0718	0.222	0.611	-1.63 (inactive)
CN(C)CCCCCCNC(=O)[C@H]1C[C@H]2C(=O)N[C@@H](CCCCN)C(=O)N2[C@H]1c1ccc(O)cc1	0.987	5.54 (inactive)	1.78	0.657	0.586	4.3	1.16	1.34	1.45	1.25	3.12	1.31	-0.108	0.953	1.44	1.61	0.868	1.75	1.36	-0.62 (inactive)
Cc1ccc(S[C@]2(C(=O)NC3CC3)CC(=O)N(C3CCCCC3)[C@@H]2c2ccc(CO)cc2I)cc1	0.599	-0.186 (inactive)	0.0426	-0.123	0.408	1.31	0.396	1.28	0.0261	0.896	0.104	1.21	0.176	0.304	1.26	0.341	1.69	0.87	0.368	1.06 (inactive)
CCCCC=C[C@@H](NC(=O)c1cccs1)c1ccccc1	0.84	-0.544 (inactive)	0.0435	-0.0116	0.251	1.35	0.369	0.839	-0.406	0.499	0.813	0.837	0.351	0.983	-0.145	0.067	0.679	-0.389	1.13	0.969 (inactive)
O=C1OCCC=C[C@H]2OC34C=CCN(c5ccc6ccccc6c5)C(=O)[C@H]3N(CCCCCO)C(=O)[C@@H]4C12 (stereo not given in full)	0.388	1.1 (inactive)	-0.0647	-0.0443	0.897	2.11	0.859	-0.222	0.254	-0.119	0.565	0.312	0.602	0.737	-0.626	-0.329	2.3	-0.332	1.28	-1.1 (inactive)
Cc1cc(C)cc(N2C(=O)CS(=O)(=O)C2c2cccc([N+](=O)[O-])c2)c1 (stereo not given)	0.785	1.97 (inactive)	0.799	0.189	0.547	1.73	1.36	0.828	0.433	0.989	1.11	0.632	0.894	0.829	0.508	0.126	0.382	0.874	0.841	-0.273 (inactive)
